Experimental data published in PubChem BioAssay (NCATS).
Inconclusive results are not listed. Entries that show only a call come without a potency. A structure can be active in one record and inactive in another. Unmarked numbers belong to inactive results. The source made the active and inactive calls. Calls come from the whole dose curve; as a rule, active = well fitted curve in the direction sought with a large enough effect; inconclusive = small, poorly fitted or top-dose-only effect, or another doubt; inactive = no such curve, though single readings can be large; an effect the other way counts as inactive or inconclusive.

How the values were obtained:
[1] = Quantitative highthroughput screen to assess conditional lethalithy of NOMO1 cells grown in RPMI1640 with dialyzed fetal bovine serum (RPMI+ds) (AID 1963877); note: nearly all actives have a fitted effect of over 30% in size; for viability: series mostly up to about 46 µM
Outline: (§1)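 Each medium arm—HPLM with 10% dialyzed FBS, or RPMI1640 with 5 mM glucose and 10% untreated or dialyzed FBS—was screened against an 11-point, 3-fold compound titration for 48 h at 37 °C, with CellTiter-Glo luminescence as endpoint.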

[2] = Quantitative highthroughput screen to assess conditional lethalithy of P12 Ichikawa cells grown in Human Plasma-Like Medium with dialyzed fetal bovine serum (HPLM+ds) (AID 1963879); settings: Potency: viability; note: nearly all actives have a fitted effect of over 35% in size; for viability: series mostly up to about 46 µM
Outline: as §1

[3] = Quantitative highthroughput screen to assess conditional lethalithy of P12 Ichikawa cells grown in RPMI1640 with untreated serum (RPMI+s) (AID 1963881); settings: Potency: viability; note: nearly all actives have a fitted effect of over 35% in size; for viability: series mostly up to about 46 µM
Outline: as §1

[4] = Quantitative highthroughput screen to assess conditional lethalithy of SEM cells grown in Human Plasma-Like Medium with dialyzed fetal bovine serum (HPLM+ds) (AID 1963882); note: nearly all actives have a fitted effect of over 35% in size; for viability: series mostly up to about 46 µM
Outline: as §1

[5] = Quantitative highthroughput screen to assess conditional lethalithy of SEM cells grown in RPMI1640 with dialyzed fetal bovine serum (RPMI+ds) (AID 1963884); note: nearly all actives have a fitted effect of over 35% in size; for viability: series mostly up to about 46 µM
Outline: as §1

[6] = Cellular viability qHTS for adrenocortical cancer (ACC) cell line SW-13 (AID 1963989); settings: SW-13 ACC cells viability, CellTiter-Glo, 48 h; activity (max response): active compounds read low; note: nearly all actives have a fitted effect of over 65% in size;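 for activity (max response): cells grown in serum-free medium with ITS supplement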
Outline: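 Here, serum-free SW-13 cultures were dosed up to 46 uM. Following 48 h, ATP-dependent luminescence (CellTiter-Glo) reported viable cells, and logistic modeling produced IC50 values.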

[7] = Quantitative highthroughput screen to assess conditional lethalithy of P12 Ichikawa cells grown in RPMI1640 with dialyzed fetal bovine serum (RPMI+ds) (AID 1963880); settings: Potency: P12-Ichikawa viability; note: nearly all actives have a fitted effect of over 35% in size
Outline: as §1

[8] = Quantitative highthroughput screen to assess conditional lethalithy of SEM cells grown in RPMI1640 with unreated serum (RPMI+s) (AID 1963883); note: nearly all actives have a fitted effect of over 35% in size
Outline: as §1

[9] = Quantitative highthroughput screen to assess conditional lethalithy of NOMO1 cells grown in Human Plasma-Like Medium with dialyzed fetal bovine serum (HPLM+ds) (AID 1963878); note: nearly all actives have a fitted effect of over 35% in size
Outline: as §1

[10] = Cellular viability qHTS for adrenocortical cancer (ACC) cell line NCI-H295R (AID 1963990); note: nearly all actives have a fitted effect of over 60% in size
Outline: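 Viability of NCI-H295R after 48 h of treatment (final up to 46 uM) measured through cellular ATP luminescence.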
Potency is the fitted concentration of half-maximal effect.

Row | SMILES | Potency [1] | Potency [2] | Potency [3] | Potency [4] | Potency [5] | Potency [6] | Potency [7] | Potency [8] | Potency [9] | activity (max response) [6] [%] | Potency [10]
1 | CCOC(=O)N1CCC(=C2c3ccc(Cl)cc3CCc3cccnc32)CC1 | inactive | inactive | inactive | inactive | 11.8 µM (active) | 4.61 µM (active) |  |  |  |  | 
2 | CN(C)CCCC1(c2ccc(F)cc2)OCc2cc(C#N)ccc21 (configuration not stated) | inactive | inactive | inactive | inactive | inactive |  | inactive | inactive |  |  | 
3 | CC(O)=C(C#N)C(=O)Nc1ccc(C(F)(F)F)cc1 | inactive | inactive | inactive |  |  |  |  |  | inactive |  | 
4 | OCc1ccccc1O[C@@H]1O[C@H](CO)[C@H](O)[C@H](O)[C@H]1O | 13.2 µM (active) |  |  |  |  |  | 16.6 µM (active) |  | 7.43 µM (active) |  | 
5 | CC(C(C)N1CC(=O)NC(=O)C1)N1CC(=O)NC(=O)C1 (configuration not stated) | inactive | 13.2 µM (active) | 1.66 µM (active) |  |  |  |  |  | inactive | 12.5 | inactive
6 | Cc1ccc(-c2cc(C(F)(F)F)nn2-c2ccc(S(N)(=O)=O)cc2)cc1 | inactive |  | inactive | inactive | inactive | 23.1 µM (active) | inactive | inactive | inactive | -6.62 | inactive
7 | C[C@@H]1CC=CC=CC=CC=C[C@@H](O[C@@H]2O[C@H](C)[C@@H](O)[C@H](N)[C@H]2O)C[C@@H]2O[C@](O)(C[C@@H](O)C[C@@H]3O[C@@H]3C=CC(=O)O1)C[C@H](O)[C@@H]2C(=O)O | inactive | inactive | inactive | inactive | inactive |  | inactive | inactive |  |  | 
8 | C[C@H](NC(=O)c1sccc1OCc1ccc(Cl)cc1)c1ccccc1 | inactive |  | inactive |  |  | 25.1 µM (active) | inactive |  | inactive |  | 
9 | N[C@@H](Cc1c[nH]c2ccc(O)cc12)C(=O)O | inactive | inactive | inactive | inactive |  |  | inactive |  | inactive | 10.6 | inactive
10 | Cc1nn(C)c2c1C(c1ccc(C(F)(F)F)cc1)C(C#N)=C(N)O2 (configuration not stated) | inactive | inactive |  |  |  |  | inactive |  | inactive | -18.7 | 
11 | CNC(=O)c1ccc(N2C(=S)N(c3cnc(C#N)c(C(F)(F)F)c3)C(=O)C23CCC3)cc1F | 2.35 µM (active) | inactive | inactive | inactive | inactive |  | inactive | inactive |  | 4.43 | 
12 | CC1(O)CC(c2nc(-c3ccc4ccc(-c5ccccc5)nc4c3)c3c(N)nccn23)C1 (configuration not stated) | 3.72 µM (active) | 7.43 µM (active) |  | 2.35 µM (active) | 2.35 µM (active) |  | 5.9 µM (active) | 1.18 µM (active) | 2.35 µM (active) | -21 | 
13 | CNC1[C@H](O)C(O[C@@H]2C(O)C(O[C@H]3O[C@H]([C@@H](C)NC)CC[C@H]3N)[C@@H](N)C[C@H]2N)OC[C@]1(C)O (some centres not stated) | inactive | inactive | inactive | inactive | inactive |  | inactive | inactive |  |  | 
14 | CC(C)=CCCC(C)=CCCC(C)=CCCC(C)=CCCC(C)=CCCC(C)=CCCC(C)=CCCC(C)=CCCC(C)=CCO | inactive | inactive |  | inactive |  |  | inactive |  | inactive |  | 
15 | O=C1C[C@@H](c2ccc(O)cc2)Oc2cc(O)cc(O)c21 | inactive |  | inactive | inactive | inactive |  | inactive | inactive | inactive | -16.9 | inactive
16 | Cc1[nH]c2ccccc2c1CCNCc1ccc(C=CC(=O)NO)cc1 | 0.743 µM (active) | 0.59 µM (active) | 0.469 µM (active) | 0.209 µM (active) | 0.264 µM (active) |  | 0.662 µM (active) | 0.264 µM (active) |  |  | 
17 | C[C@H](CCC(=O)O)[C@H]1CC[C@H]2[C@H]3[C@@H](CC[C@]12C)[C@@]1(C)CC[C@@H](O)C[C@H]1C[C@@H]3O | inactive | inactive |  | inactive |  |  | inactive | inactive | inactive |  | 
18 | O=C(Nc1ccccc1)Nc1ccc(-c2ccc(C(=O)[C@H]3CCC[C@H]3C(=O)O)cc2)cc1 | 6.62 µM (active) | inactive | inactive | inactive | inactive |  |  | inactive |  |  | 
19 | CN(C)CCOc1cc(-c2cn[nH]c2)ccc1NC(=O)C1COc2ccccc2O1 (configuration not stated) | 6.62 µM (active) | inactive |  |  |  |  | inactive |  |  |  | 17.8 µM (active)
20 | O=c1cc(-c2ccc(O)cc2)oc2cc(O)cc(O)c12 | 18.7 µM (active) | inactive | inactive | inactive |  |  | inactive | inactive |  | -18.3 | inactive
21 | CC(C)c1c(C(=O)Nc2ccccc2)c(-c2ccccc2)c(-c2ccc(F)cc2)n1CC[C@H](O)C[C@@H](O)CC(=O)O | 16.6 µM (active) |  |  | inactive |  |  |  |  | 18.7 µM (active) |  | 
